14 molecules from PubChem BioAssay can be followed below.

Assay [1] is described as follows: inhibitors of TNFa-induced NFkB p65 translocation, primary screen, imaging, HUVEC, MLSMR starter and 10KST1 sets (AID 438;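 active = inhibition above 20% together with a positive visual image hit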;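 also: compound added about 3h40 before a 20 min TNFalpha stimulation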;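 as to inhibition: signal is the nuclear over cytoplasmic p65 intensity ratio per well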). The conditions noted are these: HUVEC TNFa-induced p65 nuclear translocation; cell count: measured here: nuclei count (cytotoxicity indicator), at 2.08 µM; inhibition: at 2 µM, stronger effect = higher value, 0% TNFa-plus-vehicle, 100% no-TNFa wells.
Assay [2] in a line: inhibitors of mutant huntingtin aggregation, primary screen, imaging, exon1htt(103Q)mCFP cells, high-content imaging (AID 483;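 active = visual image review flags a hit and inhibition of aggregation exceeds 20%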;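 also: compound exposure lasted 3 days before fixation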;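 as to nuclei count: percent of the per-plate median nuclei count of sample wells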). The conditions noted are these: exon1htt(103Q)mCFP cell line, aggregate imaging, at 2 µM; inhibition of aggregation: stronger effect = higher value; nuclei count: measured here: cell count, toxicity.
A short description of assay [3]: inhibitors of E-selectin induction by TNFa, primary screen, imaging, HUVEC, immunofluorescence, MLSMR starter and 10KST1 sets (AID 487;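 active = visually confirmed hit in the image check and inhibition above 20%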;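 as to inhibition: signal is fraction of cell area covered by stained E-selectin grains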;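 as to nuclei count: 100% = median nuclei count of all wells on the same plate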). The conditions noted are these: HUVEC TNFalpha-induced E-selectin immunofluorescence imaging, at 2 µM; inhibition: stronger effect = higher value; nuclei count: measured here: cell number, toxicity.
Assay [4] addresses Voltage-gated potassium channel subunit beta-2 (Rattus norvegicus) (UniProt P62483). The experiment in a line: KvBeta enzyme negative modulators, primary screen, biochemical, NADPH fluorescence (AID 622).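 Also: slope of raw intensity against log time taken from 70 to 1610 s.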 The conditions noted are these: recombinant KvBeta, 4-cyanobenzaldehyde reduction, at 10 µM, stronger effect = higher value.
For assay [5] the target is unchanged. The experiment in a line: KvBeta positive modulators, primary screen, biochemical, NADPH fluorescence (AID 623;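 active = NADPH fluorescence slope more negative than the mean of all samples by about 3 SD, 99.7% confidence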;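 also: fluorescence intensity change per second fitted from 20 to 320 s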). The conditions noted are these: Recombinant KvBeta, NADPH fluorescence decrease slope, 10 min; at 10 µM; stronger effect = lower value.
The target in assay [6] is Alpha-2C adrenergic receptor (Homo sapiens) (UniProt P18825). Description: modulators of alpha2C/GIRK thallium flux, primary screen, cell-based, HEK293 alpha2C/GIRK1/2 (AID 624;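 active = fluorescence slope after compound addition differing from the mean of all screened samples at 99.7% confidence, in either direction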;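 also: slope of fluorescence ratio to pre-addition baseline per second over 15 to 24 s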). Conditions: thallium flux BTC fluorescence, at 10 µM, actives lie on both sides.
Assay [7] can be described thus: inhibitors of Sendai virus-induced IRF3 signaling, primary screen, TLR/RLR signaling modifier project, cell-based, Sendai virus stimulus, luciferase, 10K MLSCN set (AID 602276;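 active = inhibition at or above 50% at 10 µM; inactive = inhibition below 50%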;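 also: firefly luciferase from ISG56 promoter only with Renilla not read in this screen; 0% = Sendai virus plus DMSO and 100% = medium plus DMSO without virus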). Conditions: HEK293 RL24 IRF3 luciferase reporter, at 10 µM, stronger effect = higher value.
A short description of assay [8]: inhibitors of poly I:C-induced TLR3 signaling, primary screen, cell-based, poly I:C stimulus, luciferase, 10K MLSCN set (AID 602277;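 active = inhibition of the reporter signal at or above 50%; inactive = inhibition below 50%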). Conditions: HEK293-TLR3 RL24 IRF3 luciferase reporter, at 10 µM, stronger effect = higher value.

The source made the active and inactive calls.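 The calls were made as follows, unless noted: active = fluorescence slope higher than the sample average by over 3 SD (cut at about -0.22 in these data, passing the limit was not always enough); inactive = the rest.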

Chain of Voltage-gated potassium channel subunit beta-2 (Rattus norvegicus) (P62483 whole entry, looked up): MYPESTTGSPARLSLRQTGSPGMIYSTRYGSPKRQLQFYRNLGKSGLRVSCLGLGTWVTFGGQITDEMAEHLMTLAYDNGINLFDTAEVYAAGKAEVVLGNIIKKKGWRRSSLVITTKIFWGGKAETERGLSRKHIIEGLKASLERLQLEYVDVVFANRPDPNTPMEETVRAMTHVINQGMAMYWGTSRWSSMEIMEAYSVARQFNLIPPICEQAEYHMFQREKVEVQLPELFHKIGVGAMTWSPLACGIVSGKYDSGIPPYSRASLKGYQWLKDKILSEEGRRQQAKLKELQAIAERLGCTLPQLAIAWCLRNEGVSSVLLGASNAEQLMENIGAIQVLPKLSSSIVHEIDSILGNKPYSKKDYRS
Chain of Alpha-2C adrenergic receptor (Homo sapiens) (P18825 whole entry, looked up): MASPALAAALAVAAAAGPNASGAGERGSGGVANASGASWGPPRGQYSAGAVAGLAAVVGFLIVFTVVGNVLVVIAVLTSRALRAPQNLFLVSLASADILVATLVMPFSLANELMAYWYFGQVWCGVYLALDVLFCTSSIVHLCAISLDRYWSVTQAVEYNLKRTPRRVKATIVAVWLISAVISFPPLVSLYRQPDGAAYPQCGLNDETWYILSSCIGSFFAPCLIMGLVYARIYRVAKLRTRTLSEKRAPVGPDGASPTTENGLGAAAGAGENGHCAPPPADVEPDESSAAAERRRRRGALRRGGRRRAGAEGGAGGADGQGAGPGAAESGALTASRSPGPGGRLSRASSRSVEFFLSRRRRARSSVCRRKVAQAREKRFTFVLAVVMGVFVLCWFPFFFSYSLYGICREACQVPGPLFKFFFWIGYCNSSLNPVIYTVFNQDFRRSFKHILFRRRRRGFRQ

Regarding `O=C(Nc1ccccc1C(=O)N1CCN(c2ccccc2)CC1)c1ccco1`, the cell count in assay [1] is 300. Also, the inhibition is -5.1% (inactive) in assay [1], -73.2% (inactive) in assay [3], 0.26% (inactive) in assay [7] and -6.86% (inactive) in assay [8]. In addition, in assay [2], the inhibition of aggregation is 6.3% (inactive). Also, the nuclei count was found to be 98.2% in assay [2] and 111% in assay [3]. The fluorescence slope in assay [4] is -0.605 (inactive). Further, in assay [5], the NADPH fluorescence slope was -2.1e-05 (inactive). Moreover, in assay [6], the slope is 0.00253 (inactive).

Take `O=C(c1ccc2c(c1)OCCO2)C1CCN(C(=O)c2ccc(F)cc2)CC1`: in assay [1], the cell count came to 326. Further, the inhibition is -10% (inactive) in assay [1], -77.5% (inactive) in assay [3], 7.11% (inactive) in assay [7] and -2.46% (inactive) in assay [8]. For the same molecule, in assay [2], the inhibition of aggregation was -12% (inactive). In addition, the nuclei count in assay [2] is 110%; in assay [3], 126%. The fluorescence slope in assay [4] is -0.514 (inactive). In addition, the NADPH fluorescence slope in assay [5] is -4.4e-05 (inactive). Besides, the slope in assay [6] is 0.00672 (inactive).

Turning to `CCCSC1=C(C#N)C(c2cc(OC)ccc2OC)CC(=O)N1` (centres undefined), the cell count in assay [1] turned out to be 674. The inhibition in assay [1] was 5.8% (inactive); in assay [3], -61.3% (inactive); in assay [7], 18.1% (inactive); in assay [8], 25.8% (inactive). In addition, the inhibition of aggregation in assay [2] was 10.8% (inactive). Moreover, the figures for the nuclei count in assay [2] and in assay [3] were 114% and 116%, respectively. Moreover, the fluorescence slope in assay [4] is -0.518 (inactive). In addition, the NADPH fluorescence slope in assay [5] is -4.2e-05 (inactive). Also, the slope in assay [6] is 0.00728 (inactive).

For `C=CCn1c(Br)nc2c1c(=O)[nH]c(=O)n2C`, the cell count in assay [1] came to 372. Besides, the inhibition was -4.7% (inactive) in assay [1], -62% (inactive) in assay [3], 15.8% (inactive) in assay [7] and 9.88% (inactive) in assay [8]. Moreover, the inhibition of aggregation in assay [2] was 8.4% (inactive). For the same molecule, the results for the nuclei count in assay [2] and in assay [3] were 92.3% and 116%, respectively. Besides, the fluorescence slope in assay [4] was -0.373 (inactive). In addition, the NADPH fluorescence slope in assay [5] is -3.1e-05 (inactive). Besides, the slope in assay [6] was 0.00545 (inactive).

Turning to `CN(C(=O)c1ccco1)c1nnc(C23CC4CC(CC(C4)C2)C3)s1`, the cell count in assay [1] came out at 681. Further, the inhibition in assay [1] was -10% (inactive); in assay [3] it was -1.5% (inactive); in assay [7], -30.3% (inactive); in assay [8], -32.2% (inactive). In addition, the inhibition of aggregation in assay [2] was -1.7% (inactive). Also, the figures for the nuclei count in assay [2] and in assay [3] were 110% and 126%, respectively. The fluorescence slope in assay [4] was -0.408 (inactive). In addition, in assay [5], the NADPH fluorescence slope is -1.5e-05 (inactive). In addition, in assay [6], the slope was 0.00459 (inactive).

As to `COc1ccccc1Oc1coc2c(CN3CCN(C)CC3)c(O)ccc2c1=O`, the cell count in assay [1] is 541. Also, the inhibition in assay [1] was -0.5% (inactive); in assay [3] it was -12.9% (inactive); in assay [7] it was 11.8% (inactive); in assay [8], 34.8% (inactive). For the same molecule, the inhibition of aggregation in assay [2] is -8.8% (inactive). Further, the nuclei count was 107% in assay [2] and 89.1% in assay [3]. The fluorescence slope in assay [4] was -0.0185 (active). For the same molecule, the NADPH fluorescence slope in assay [5] is 7e-06 (inactive). In addition, the slope in assay [6] was 0.00281 (inactive).

For the molecule `CCOC(=O)N1CCC(NC(=O)c2ccc(CS(=O)(=O)c3c(Cl)cccc3Cl)o2)CC1`, the cell count in assay [1] amounted to 608. Also, the inhibition was -3.7% (inactive) in assay [1], -44.1% (inactive) in assay [3], 16.5% (inactive) in assay [7] and 0.288% (inactive) in assay [8]. The inhibition of aggregation in assay [2] was 10.7% (inactive). Besides, the values for the nuclei count in assay [2] and in assay [3] were 94.3% and 104%, respectively. The fluorescence slope in assay [4] was -0.611 (inactive). The NADPH fluorescence slope in assay [5] is 2.7e-05 (inactive). Further, the slope in assay [6] is 0.00587 (inactive).

On to `COC(=O)c1cc(OC)c(OC)cc1NC(=O)CCC1CCCC1`, for which, in assay [1], the cell count is 452. In addition, the inhibition was 3.7% (inactive) in assay [1], -78.6% (inactive) in assay [3], 12.6% (inactive) in assay [7] and 22.5% (inactive) in assay [8]. In addition, in assay [2], the inhibition of aggregation is 14.1% (inactive). The nuclei count in assay [2] is 104%; in assay [3], 101%. Further, the fluorescence slope in assay [4] was -0.637 (inactive). Further, the NADPH fluorescence slope in assay [5] is -1e-05 (inactive). In assay [6], the slope is 0.00682 (inactive).

As to `Cc1[nH]c2ccccc2c(=O)c1CN1CCCCC1`, in assay [1], the cell count is 400. Moreover, the inhibition is 2.1% (inactive) in assay [1], -47.3% (inactive) in assay [3], 6.83% (inactive) in assay [7] and 36.8% (inactive) in assay [8]. For the same molecule, in assay [2], the inhibition of aggregation is -1.5% (inactive). The results for the nuclei count in assay [2] and in assay [3] were 111% and 119%, respectively. In assay [4], the fluorescence slope is -0.453 (inactive). For the same molecule, the NADPH fluorescence slope in assay [5] is -5.7e-05 (inactive). Further, in assay [6], the slope is 0.00287 (inactive).

As for `Cc1ccccc1CN1CCN(CC(=O)NCc2ccccc2)C1=O`, the cell count in assay [1] amounted to 518. For the same molecule, the inhibition in assay [1] was -20.8% (inactive); in assay [3], -45.7% (inactive); in assay [7], 2.1% (inactive); in assay [8], 24.6% (inactive). Moreover, the inhibition of aggregation in assay [2] was -45.2% (inactive). The values for the nuclei count in assay [2] and in assay [3] were 97.7% and 114%, respectively. For the same molecule, in assay [4], the fluorescence slope is -0.42 (inactive). Also, the NADPH fluorescence slope in assay [5] is -0.000111 (inactive). The slope in assay [6] is 0.00614 (inactive).

`C=CCNC(=O)CN(c1cccc(Br)c1)S(C)(=O)=O`: the cell count in assay [1] came to 322. The inhibition is -0.5% (inactive) in assay [1], 21.4% (inactive) in assay [3], 8.3% (inactive) in assay [7] and 14.4% (inactive) in assay [8]. The inhibition of aggregation in assay [2] is 13.9% (inactive). For the same molecule, the figures for the nuclei count in assay [2] and in assay [3] were 95.4% and 115%, respectively. Moreover, the fluorescence slope in assay [4] was -0.509 (inactive). In addition, the NADPH fluorescence slope in assay [5] was 2.5e-05 (inactive). Moreover, the slope in assay [6] was 0.00557 (inactive).

In the case of `COC(=O)C1=C(C)NC2=C(C(=O)CCC2)C1c1coc2ccccc2c1=O` (centres undefined), in assay [1], the cell count was 322. Moreover, the inhibition was -2.1% (inactive) in assay [1], -47.5% (inactive) in assay [3], 16.4% (inactive) in assay [7] and 48.4% (inactive) in assay [8]. The inhibition of aggregation in assay [2] is 14.4% (inactive). The results for the nuclei count in assay [2] and in assay [3] were 98.3% and 111%, respectively. Moreover, the fluorescence slope in assay [4] was -0.244 (inactive). Moreover, the NADPH fluorescence slope in assay [5] is 7.1e-06 (inactive). Moreover, in assay [6], the slope was 0.00668 (inactive).

Take `Cc1ccc(NC(=O)CSc2nnc(Cc3cccn3C)n2-c2ccc(F)cc2)cc1`: the cell count in assay [1] worked out at 562. Further, the inhibition in assay [1] is 12.9% (inactive); in assay [3] it was -118% (inactive); in assay [7], 8.62% (inactive); in assay [8], 23.7% (inactive). Moreover, the inhibition of aggregation in assay [2] was -6.4% (inactive). For the same molecule, the results for the nuclei count in assay [2] and in assay [3] were 98.7% and 91.3%, respectively. For the same molecule, in assay [4], the fluorescence slope was -0.586 (inactive). Further, the NADPH fluorescence slope in assay [5] is -2.1e-06 (inactive). In assay [6], the slope was 0.00658 (inactive).

As for `CCOCC(=O)Nc1c(C(=O)Nc2ccc(OC)cc2OC)oc2ccccc12`, the cell count in assay [1] is 543. Further, the inhibition was -4.1% (inactive) in assay [1], 52.4% (inactive) in assay [3], -20.7% (inactive) in assay [7] and -15.2% (inactive) in assay [8]. Besides, the inhibition of aggregation in assay [2] was 19.2% (inactive). Further, the figures for the nuclei count in assay [2] and in assay [3] were 93.9% and 57.7%, respectively. In addition, in assay [4], the fluorescence slope was -0.19 (inactive). Moreover, in assay [5], the NADPH fluorescence slope was -9.5e-06 (inactive). The slope in assay [6] was 0.00574 (inactive).
